Source: PubChem BioAssay
This excerpt belongs to a sample that is enriched for hits.
USP2a inh – qHTS Assay for Inhibitors of Ubiquitin-specific Protease USP2a Using CHOP2 as the Reporter | Ubiquitin carboxyl-terminal hydrolase 2 (Homo sapiens), O75604 | AID 463254, 2010 | 0.01% of 330,000 active | Potency, µM (doses to about 38.3 µM), without a hit: at the highest dose activity change, negative = inhibition, actives largely listed as inhibitors | USP2 core, Ub-CHOP2 coupled fluorogenic reporter, 485/531;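 further: plate controls were DMSO wells for no effect and full inhibition by NEM control for full effect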
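Cell-free coupled assay: 10nM USP2 core preincubated 30min RT with compound in Tris-HCl pH 8.0/CaCl2/CHAPS buffer, then 25nM Ub-CHOP2 and 25nM reporter substrate; fluorescence (Ex 485/Em 531) read after 60min RT, normalized to NEM inhibition, concentration-response curves fitted.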
a7 integrin act – qHTS for Activators of Integrin-Mediated Alleviation for Muscular Dystrophy; alpha7betagal myoblasts, beta-gal FDG fluorescence, 48 h; Potency, µM (series often up to 38.3 µM), for the others: at the top dose activation, usual class: activators; 0.064% of 350,000 active;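 further: 100% = response of the positive control SU9516; nearly all actives have a fitted effect of over 60% in size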
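Alpha7betagal+/- myoblasts (passage 13) were plated 16-24 hr, then exposed to compounds (1:260 dilution of DMSO stock) for 48 hours at 37C. After MPER lysis, β-galactosidase reporter activity was read as FDG fluorescence (ex 480/em 540) after 30 minutes.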
Mm-Cpn inhibitor – Inhibitors of TCP-1 ring complex (TRiC) of Methanococcus maripaludis (MmCpn): qHTS; Chaperonin Mm-Cpn (Methanococcus maripaludis); purified Mm-Cpn ATPase, ADP Transcreener TR-FRET; Potency, µM (doses to about 76.9 µM), without a hit: top-dose activity, negative = inhibition, most hits filed as inhibitors; 0.031% of 330,000 active; AID 504842, 2011; further: on the % scale 0 is the no-effect control and ±100 the full control effect; nearly all actives have a fitted effect of over 80% in size
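Eu-cryptate anti-ADP/ADP-d2 competition gives a ratio inversely related to ADP. Enzyme at 25 nM was pre-exposed to compound for 10 min, then given 10 uM ATP for 30 min, 37°C throughout.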
p53 reactivation – qHTS assay for re-activators of p53 using a Luc reporter; Potency, µM (titrated, usually from 92.2 µM), for the others: at the highest dose activity change, positive = activation, usual class: activators; H1299 p53-A138V BP100-luciferase reporter, luminescence, 24 h; AID 504706, 2011; 0.063% of 320,000 active; further: % of control where 0% means no effect; nearly all actives have a fitted effect of over 45% in size
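p53-null H1299 cells stably carrying temperature-sensitive p53-A138V and a BP100-luciferase reporter were pinned with compounds (4-point, 1:5 series) and held 24 hrs at 37 deg C. Luminescence was read 10 min after detection reagent.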
ClpP mod – qHTS Assay for Activators of ClpP; ATP-dependent Clp protease proteolytic subunit (Bacillus subtilis (strain 168)), P80244; purified B. subtilis ClpP, FRET peptide cleavage, 20 min; Potency, µM (titrated, usually from 57.5 µM), without a hit: at the highest dose activity change, negative = active; 1.9% of 340,000 active; AID 651965, 2013; active means well fitted falling curve with a large enough effect; inconclusive means small, poorly fitted or top-dose-only effect; inactive means no such curve, though single readings can be large or run the other way; further: the source files actives as falling curves though it sought activators and does not explain the sign; nearly all actives have a fitted effect of over 65% in size
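FRET quenching reversal measured ClpP activation: 10 microg/mL B. subtilis ClpP at pH 8 with the FRET-FV decapeptide, read at 430 nm after 320 nm excitation. The 20-min minus 0-min signal was scaled between DMSO/no-enzyme wells and ADEP (5.8 microM final).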
Eya2 inh – qHTS Assay for Inhibitors of the Phosphatase Activity of Eya2; Potency, µM (titrated, usually from 76.9 µM), for inactives: at the top dose activity, negative = inhibition, usual class: inhibitors; AID 488837, 2010; recombinant Eya2, OMFP fluorescence dephosphorylation (OMFP is methylfluorescein phosphate); 0.006% of 330,000 active; Protein phosphatase EYA2 (Homo sapiens), O00167; further: on the % scale 0 is the no-effect control and ±100 the full control effect
Target sequence (O00167 whole entry, looked up): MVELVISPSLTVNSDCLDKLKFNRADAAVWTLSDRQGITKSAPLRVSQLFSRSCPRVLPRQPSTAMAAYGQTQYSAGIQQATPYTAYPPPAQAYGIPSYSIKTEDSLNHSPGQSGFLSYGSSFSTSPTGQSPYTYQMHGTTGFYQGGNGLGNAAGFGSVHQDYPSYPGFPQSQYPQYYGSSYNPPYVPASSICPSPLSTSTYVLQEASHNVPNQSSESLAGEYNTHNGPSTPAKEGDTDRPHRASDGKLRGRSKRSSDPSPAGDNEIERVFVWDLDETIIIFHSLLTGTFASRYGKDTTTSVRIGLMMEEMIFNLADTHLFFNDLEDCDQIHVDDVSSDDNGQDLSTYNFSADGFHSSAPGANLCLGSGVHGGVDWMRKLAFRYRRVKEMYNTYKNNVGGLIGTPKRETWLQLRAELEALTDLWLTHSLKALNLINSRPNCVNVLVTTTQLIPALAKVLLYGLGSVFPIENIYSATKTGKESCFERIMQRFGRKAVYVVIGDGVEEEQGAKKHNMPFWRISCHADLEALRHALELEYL
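Eya2 (0.2 uM) preincubated 10 min at ambient with compound, then OMFP substrate added at 50 uM; 10 min reaction in 50 mM HEPES pH 7.5, 50 mM NaCl, 5 uM MgCl2, 0.05% BSA, 1 mM DTT. Fluorescence read at Ex 485/Em 525 nm.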
Active calls of the source: *; [ ] = dose if it differs, or a comment. Unless noted, the call rests on the fitted dose curve; in most records, active means well fitted curve in the direction sought with a large enough effect; inconclusive means small, poorly fitted or top-dose-only effect, or another doubt; inactive means no such curve, though single readings can be large; an effect the other way counts as inactive or inconclusive. Potency means the concentration at half of the fitted maximal effect.

Screening CC1(C)CC(=O)c2cc(OCC(=O)N3CCN(c4ccccc4F)CC3)ccc2O1 returned USP2a inh -1%, a7 integrin act 2%, Mm-Cpn inhibitor -2%, p53 reactivation -5%, ClpP mod inconclusive and Eya2 inh 10%.
`Cc1cccn2c(=O)c3cc(C(=O)N(C)C)n(C)c3nc12` gave USP2a inh 3%, a7 integrin act 8%, Mm-Cpn inhibitor -2%, p53 reactivation inconclusive, ClpP mod 16µM* and Eya2 inh -7%.
`CCc1ccc(CNC(=O)CN2C(=O)CCn3nc(-c4cn(C)c5ccccc45)cc32)cc1` gave ClpP mod -8%.
Screening CCOC(=O)N1CCN(/[N+]([O-])=N/Oc2ccc([N+](=O)[O-])cc2[N+](=O)[O-])CC1 returned Eya2 inh 5%.
Screening Cc1ccc2c(C)ccnc2c1 returned ClpP mod -11%.
Screening C=C1C=C(C(F)F)n2ncc(C(=O)NCc3ccc(OC)c(OC)c3)c2N1 returned ClpP mod -1%.
Screening CCOc1ccc(-n2nc(CO)c(C(=O)NCc3cccnc3)n2)cc1 returned ClpP mod 6.3µM*.
`CCCCc1cc(=O)oc2cc(OCc3nn[nH]n3)c(Cl)cc12` gave USP2a inh -10%, a7 integrin act 14%, Mm-Cpn inhibitor -3%, p53 reactivation 6%, ClpP mod 28µM* and Eya2 inh -39%.
`CCc1cc(=O)oc2c(C)c(OC(C)C(=O)NCC3CCC(C(=O)O)CC3)ccc12` (centres undefined) gave USP2a inh 0%, a7 integrin act 6%, Mm-Cpn inhibitor -1%, ClpP mod 5% and Eya2 inh -2%.
`CC(C)COC(=O)Cc1c(O)c2ccccc2[nH]c1=O` gave USP2a inh 8%, a7 integrin act 7%, Mm-Cpn inhibitor -3%, p53 reactivation 7%, ClpP mod 28µM* and Eya2 inh 16%.
Screening CCCN1CNc2c(c(=O)[nH]c(=S)n2CCc2ccc(OC)cc2OC)C1 returned ClpP mod -1%.
Screening O=c1c(-c2cc(-c3ccccc3)nc3c2COc2ccc(Cl)cc2-3)coc2ccc(F)cc12 returned ClpP mod -1%.
For COc1ccc(OCCC(=O)OCC(=O)NC2CCCCC2)cc1 the results were USP2a inh 3%, a7 integrin act -6%, Mm-Cpn inhibitor 0%, p53 reactivation 7%, ClpP mod 1% and Eya2 inh -19%.
For O=c1[nH]cnc2sc(-c3ccccc3)cc12 the results were USP2a inh 5%, a7 integrin act 12%, Mm-Cpn inhibitor -11%, p53 reactivation 22%, ClpP mod 32µM* and Eya2 inh -36%.
CCCCN(CCCC)c1cc(C)nc(-c2ccccc2O)n1 was read as USP2a inh 0%, a7 integrin act -31%, Mm-Cpn inhibitor -5%, p53 reactivation -1%, ClpP mod 32µM* and Eya2 inh -30%.
COc1ccc(NC(=O)c2cc3c(s2)-c2c(C)cccc2OC3)cc1Cl was read as ClpP mod 25µM*.
COc1ccc(-c2nc3cccc(C)n3c2Nc2ccc(C)cc2)cc1 was read as ClpP mod 4%.
`CCCCNC(=O)CSC1=Nc2ccccc2C2=NC(CCC(=O)NCc3ccccc3OC)C(=O)N12` (centres undefined) gave ClpP mod -27%.
CCN(Cc1ccccc1)c1ccc(/C=N/N=C(N)N)cc1 was read as USP2a inh -1%, a7 integrin act -53%, Mm-Cpn inhibitor -2%, p53 reactivation -5%, ClpP mod 25µM* and Eya2 inh -10%.
O=c1oc2c(F)cc(F)cc2cc1S(=O)(=O)c1ccc(F)cc1 was read as ClpP mod 22µM*.
CSc1nnc(-c2sc3cc(C(F)(F)F)cnc3c2-c2ccccn2)n1C was read as USP2a inh 1%, a7 integrin act 11%, Mm-Cpn inhibitor -2%, p53 reactivation -5%, ClpP mod 28µM* and Eya2 inh 9%.
Screening CC(C)COc1ccc(C(=O)Nc2onc3c2CCCC3)cc1 returned ClpP mod -1%.
`Cc1cc(C)nc(S/C=C/C(=O)c2ccccc2F)n1` gave USP2a inh 10%, a7 integrin act 1%, Mm-Cpn inhibitor -2%, p53 reactivation -6%, ClpP mod 35µM* and Eya2 inh -4%.
Screening CC[N+](C)(C(=O)O)/C(=C\c1ccccc1)c1ccnc2ccccc12 (centres undefined) returned ClpP mod 1%.
For COc1ccc(C(=O)NCC(=O)OCC(=O)c2ccc3ccccc3c2)cc1 the results were ClpP mod -2%.
`CC1CCN(S(=O)(=O)c2cn(CC(=O)Nc3ccc(F)c(Cl)c3)c(=O)c3ccccc23)CC1` gave ClpP mod -13%.
For O=C1c2cccc3cccc(c23)C(=O)N1OS(=O)(=O)c1ccc(Br)cc1 the results were USP2a inh 3%, a7 integrin act -15%, Mm-Cpn inhibitor 1%, p53 reactivation 1% and Eya2 inh 1%.
`CC1CCN(CCOc2ccc(OCc3ccccc3)cc2)CC1` gave USP2a inh -5%, a7 integrin act -51%, Mm-Cpn inhibitor 2%, p53 reactivation 21%, ClpP mod 3.2µM* and Eya2 inh 4%.
